LGR2 inh – blocks bursicon-induced cAMP signaling via Drosophila LGR2. HEK293 LGR2, CRE-luciferase, bursicon-stimulated, 4 h. inhibition, % at 9.99 µM. 380,000 compounds, 0.35% hits. AID 720647;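 active means drop in luminescence signal, shown as inhibition above about 50% in the replicate tests, limit read from the data, passing the limit was not always enough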;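 further: agonist challenge used bursicon conditioned medium at about half maximal strength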
EWS-Fli inh – inhibitors of EWS/Fli oncoprotein transcriptional activity | A673 NR0B1-luciferase reporter, viability-normalised | inhibition, % at 12.6 µM | 350,000 compounds, 0.67% hits;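 active means mean inhibition of at least 50% after viability correction, with every replicate also passing that limit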;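 further: firefly luciferase signal divided by Alamar Blue viability fluorescence both relative to DMSO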
MITF TRPM1 inh – inhibitors of MITF-driven TRPM1 promoter in melanoma cells. 330,000 compounds, 0.83% hits. AID 488899. SK-MEL-5 TRPM1 promoter luciferase, 24 h. inhibition, % at 12.5 µM;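 active means mean inhibition across replicates of 60% or more, whatever share of single replicates reaches that level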
EBV LMP1 NFkB – Epstein-Barr LMP1 NF-kappaB reporter inhibition; LMP1-induced NF-kappaB luciferase reporter cells, luminescence; inhibition, % at 12.5 µM; 350,000 compounds, 0.69% hits; AID 504558; in the data active means inhibition above about 41%;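 further: 0% = neutral control wells and 100% = reference inhibitor control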
PAX8 reporter – inhibitors of PAX8 transcriptional activity in RMG-I cells. RMG-I TPO-luciferase reporter, SteadyGlo, 24 h. 360,000 compounds, 1.2% hits. inhibition, % at 12.6 µM. AID 652154;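 active means mean replicate inhibition at least 60% with every replicate also reaching 60%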;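 further: luciferase light reporting Pax8 driven TPO promoter activity; plate controls were median of neutral control wells for no effect and mitoxantrone controls for full effect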
Shn3 inh set2 – Schnurri-3 reporter inhibition in Clone20 osteoblasts; Clone20 osteoblast Shn3 3'UTR firefly luciferase, 24 h; inhibition, % at 12.5 µM; 360,000 compounds, 0.52% hits; AID 588674;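 active means mean inhibition of at least 75% with every replicate also reaching 75%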;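 further: 0% = median of neutral control wells and 100% = pilot-screen positive control compound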
An asterisk follows results filed as active; ? = inconclusive; nt = no result given. In the library only some 2.2% were active in any assay of this set; here they are far more common.

SMILES	LGR2 inh	EWS-Fli inh	MITF TRPM1 inh	EBV LMP1 NFkB	PAX8 reporter	Shn3 inh set2
CCCCNc1c(-c2ccc(OC)c(SC3CCCCC3)c2)nc2cc(C)ccn12	26.9	41.2	4.6	-2.1	25.6	37.0
CCS(=O)(=O)Nc1ccc2c(c1)C(=O)N(C)[C@H]1CC[C@@H](CC(=O)N3CCOCC3)O[C@H]1CO2	2.1	-0.5	nt	nt	-6.0	nt
N#Cc1ccc(/C=C/C(=O)c2cccnc2)cc1	80.6*	-5.7	20.1	5.8	0.5	61.8
COc1ccc(/C=C2\SC(=S)N(CCC(=O)Nc3ccc(C(=O)O)cc3)C2=O)cc1	-14.3	-21.6	-13.4	-2.2	4.6	-16.3
Cc1c(NC(=O)c2ccc([N+](=O)[O-])o2)cccc1-c1nc2ncccc2o1	-0.6	17.0	77.7*	-0.3	?	42.4
CC(C)CC#Cc1ccc2c(c1)O[C@H](CN(C)C(=O)CC1CC1)[C@@H](C)CN([C@H](C)CO)S2(=O)=O	-3.5	18.1	nt	nt	49.5	nt
COc1ccc(OC)c(Nc2c3c(nc4ccccc24)CCC3)c1	-18.6	57.2*	26.2	25.4	35.1	71.9
CCCN(C)C[C@H]1OCCCC[C@@H](C)Oc2ccc(NC(=O)Nc3ccc(C(F)(F)F)cc3)cc2C(=O)N([C@H](C)CO)C[C@H]1C	-0.2	-5.0	nt	nt	82.3*	nt
CNC[C@H]1Oc2c(NC(=O)c3nc4ccccc4s3)cccc2C(=O)N([C@H](C)CO)C[C@@H]1C	22.7	58.4*	nt	nt	61.2*	nt
O=C(Nc1cc(S(=O)(=O)N2CCCCC2)ccc1O)c1ccccc1NS(=O)(=O)c1ccc(F)cc1	1.2	8.2	5.0	-7.7	-4.2	16.6
CCCC(=O)NC(c1cccs1)c1cc([N+](=O)[O-])c2cccnc2c1O (configuration not stated)	37.2	22.6	5.0	2.2	-3.3	21.2
CC(=O)Nc1sc2c(c1-c1nc3ccccc3s1)CN(C(C)C)CC2	102.1*	54.2*	64.2*	-2.8	26.4	-23.6
CNc1ccc(Br)cc(C(=O)/C=C/c2cc(OC)ccc2OC)c1=O	nt	nt	51.9	?	92.1*	-42.0
C=CCC[C@@H](Cc1ccc(F)cc1)C(=O)OC[C@@H](Cc1c[nH]c2ccccc12)NC(=O)[C@@H](CC=C)CC(=O)N(CCO)Cc1ccccc1	20.4	5.4	16.2	1.7	66.6*	-1.8
C[C@@H]1CN([C@H](C)CO)C(=O)c2cc(NC(=O)c3ccccc3)ccc2O[C@@H](C)CCCCO[C@@H]1CN(C)C(=O)c1ccccc1	-9.4	nt	nt	nt	9.2	nt
COc1ccc(-n2c(C)c(C(C)=O)c3cc(O)ccc32)cc1	nt	nt	1.5	57.2*	nt	6.3
COc1ccc(F)cc1-c1cc(NC=O)c2ncc(-c3cccc(C(=O)N(C)C)c3)n2c1	-0.2	15.1	nt	nt	67.6*	5.3
COC(=O)[C@@]1(Sc2ccc(C)cc2)CC(=O)N(c2ccccc2)[C@@H]1c1ccccc1	30.2	-1.0	nt	nt	64.6*	nt
O=C(N/N=C/c1cccc([N+](=O)[O-])c1O)c1cccs1	-1.4	69.0*	1.5	1.7	15.5	-6.3
COc1ccc(-c2nc(C)ncc2-c2ccccc2)c(O)c1	-2.9	0.9	3.6	43.3*	-29.2	16.5
O=C(O)Cn1ncc2ccccc2c1=O	12.7	7.2	-18.9	-16.7	-5.6	1.4
c1ncc(-c2ccc(C3[C@@H]4CN(Cc5ccc6c(c5)OCO6)C[C@H]3N4)cc2)cn1 (some centres not stated)	10.4	2.7	nt	nt	-2.7	nt
O=C(Nc1ccc2c(c1)[C@@H]1C[C@H](CC(=O)N3CCOCC3)O[C@H](CO)[C@@H]1O2)c1ccc2c(c1)OCO2	-2.0	-21.7	nt	nt	-27.2	nt
COc1ccc2nc(C)cc(SCC(=O)NNC(=O)COc3ccccc3)c2c1	nt	nt	-0.7	2.6	nt	18.4
Cc1ccc(NC(=O)C(=O)Nc2ccccn2)cc1	92.9*	?	2.6	56.1*	2.0	12.7
SMILES	LGR2 inh	EWS-Fli inh	MITF TRPM1 inh	EBV LMP1 NFkB	PAX8 reporter	Shn3 inh set2
Cc1csc(NC(=O)c2ccc(N3CCCC3=O)cc2)n1	90.5*	46.9	42.6	68.9*	50.9	39.1
CS(=O)(=O)c1ccc(-c2cc(NC=O)c3ncc(-c4ccc(F)cc4)n3c2)cc1	-9.5	-14.7	nt	nt	68.4*	-4.7
COc1ccc(NC(=O)N(C)C[C@@H]2OCCCC[C@H](C)Oc3ccc(NS(=O)(=O)c4ccc(F)cc4)cc3C(=O)N([C@@H](C)CO)C[C@@H]2C)cc1	0.0	-9.1	nt	nt	-15.0	nt
O=C(N/N=C/c1ccc(Cl)cc1Cl)c1ccncc1	-5.1	-42.1	-12.6	5.7	-7.3	-1.6
C=CCn1c(=NC(=O)c2ccc(S(=O)(=O)N3CCc4ccccc4C3)cc2)sc2cc(S(N)(=O)=O)ccc21	-14.9	31.6	17.3	4.1	56.7	34.6
CCCCCCCn1c2c(c(=N)c3c1CCC3)CCCC2	nt	62.7*	67.8*	40.9*	93.5*	43.7
COc1ccc(S(=O)(=O)Nc2cccc3c2O[C@H](CN(C)S(=O)(=O)c2ccc(OC)cc2)[C@H](C)CN([C@H](C)CO)C3=O)cc1	-12.7	nt	nt	nt	-17.6	nt
COc1ccc2nc(N=Nc3ccc(O)c4ccccc34)sc2c1	nt	4.5	74.9*	0.7	15.3	?
CC1(C)CC2CC(C)(CN2S(=O)(=O)c2ccc(C(=O)Nc3ccc(Cl)c(S(=O)(=O)N4CCOCC4)c3)cc2)C1 (configuration not stated)	nt	nt	15.8	3.5	nt	50.8
COc1ccccc1Cc1c(-c2ccco2)nc2c(C)cc(Br)cn12	nt	nt	nt	nt	nt	93.6*
CCn1c2ccccc2c2cc(N)ccc21	nt	nt	8.0	2.4	nt	2.3
CNC[C@H]1Oc2ccc(NC(=O)NC3CCCCC3)cc2CC(=O)N([C@H](C)CO)C[C@H]1C	-9.7	-4.2	nt	nt	-6.5	nt
Cc1ccc(S(=O)(=O)N(C)C[C@@H]2Oc3cc(C4=CCCC4)ccc3S(=O)(=O)N([C@@H](C)CO)C[C@H]2C)cc1	-0.4	10.1	nt	nt	71.2*	nt
Cc1noc(C)c1NC(=O)Nc1ccc2c(c1)C(=O)N([C@@H](C)CO)C[C@H](C)[C@@H](CN(C)C(=O)Nc1ccc3c(c1)OCO3)OCCCC[C@H](C)O2	-2.5	-5.5	nt	nt	nt	nt

Screening data from PubChem.
